# A number with no mark means an inactive call. Results filed as inconclusive are left out. A call without a number means that no potency is given here. Calls of active or inactive are those of the source. Unless noted, calls come from the whole dose curve; as a rule, active = well fitted curve in the direction sought with a large enough effect; inconclusive = small, poorly fitted or top-dose-only effect, or another doubt; inactive = no such curve, though single readings can be large; an effect the other way counts as inactive or inconclusive.
# Experiments:
# [1] = AP1 Signaling Pathway (AID 357; active = well fitted curve in either direction with a large enough effect, not every such curve was filed as active;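 note: ME-180 reporter cells stimulated with EGF at its EC50 level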); conditions: ME-180 AP-1-bla reporter, EGF-induced, beta-lactamase ratio, 5 h; at 7.69 µM (top of the series) unless noted
# Method in brief: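 Beta-lactamase reporter under AP-1 response element, ME-180 background. Stimulus: EC50 EGF. Compound exposure 5 h, 37 °C. Detection: CCF4, 2.5 h RT, 460/530 nm. Values: AC50 from titration.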
# [2] = molecular target: Cytochrome P450 1A2 (Homo sapiens) (UniProt P05177); test: p450-cyp1a2 (AID 410; calls by dose curve)
# Cytochrome P450 1A2 (Homo sapiens), sequence (P05177 whole entry, looked up): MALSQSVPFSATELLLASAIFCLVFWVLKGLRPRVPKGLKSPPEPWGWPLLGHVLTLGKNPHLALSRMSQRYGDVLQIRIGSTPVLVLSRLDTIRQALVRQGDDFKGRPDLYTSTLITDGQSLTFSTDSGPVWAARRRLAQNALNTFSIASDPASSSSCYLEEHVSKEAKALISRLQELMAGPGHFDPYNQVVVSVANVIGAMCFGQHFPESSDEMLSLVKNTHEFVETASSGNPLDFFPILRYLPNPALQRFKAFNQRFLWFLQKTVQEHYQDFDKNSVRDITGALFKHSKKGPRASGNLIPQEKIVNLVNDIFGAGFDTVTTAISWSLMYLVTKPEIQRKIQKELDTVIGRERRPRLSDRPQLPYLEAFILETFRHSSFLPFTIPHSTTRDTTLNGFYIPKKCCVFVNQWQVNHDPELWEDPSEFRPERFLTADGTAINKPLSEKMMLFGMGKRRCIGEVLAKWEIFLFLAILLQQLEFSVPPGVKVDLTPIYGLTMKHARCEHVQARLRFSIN
# Method in brief: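 Human CYP1A2 (20nM) demethylated Luciferin-ME at its Km (100uM) in 100mM KPO4. After 10 min compound preincubation, NADPH regeneration ran the reaction 60 min at room temperature. Luciferin was read by luminescence, normalized to 57 uM furafylline.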
# [3] = NFAT Signaling Pathway (AID 444; active = well fitted curve in either direction with a large enough effect, not every such curve was filed as active;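 note: carbachol stimulus at about its EC50 of 1 µM final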); conditions: Jurkat NFAT-bla M1, carbachol, beta-lactamase ratio, 5 h; at 7.69 µM (top of the series) unless noted
# Method in brief: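 Jurkat cells carrying an NFAT-driven β-lactamase reporter and co-transfected muscarinic M1 receptor were treated with compound plus carbachol (1 uM final, an EC50 level) for 5 h at 37 °C. CCF4 loading followed for 1 h at RT; 460/530 nm ratio gave %activity.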
# [4] = Stat Signaling Pathway (AID 446; active = well fitted curve in either direction with a large enough effect, not every such curve was filed as active;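 note: ME-180 cervical cancer cells given 40 pM IL-6 alongside compound; SIE-controlled beta-lactamase reporter measured as 460/530 nm FRET emission ratio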); conditions: ME-180 SIE beta-lactamase reporter, IL-6 stimulated, 5 h; at 7.69 µM (top of the series) unless noted
# Method in brief: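 Reporter line: ME-180 cervical carcinoma, SIE-beta-lactamase. Treatment: compound with 40 pM IL-6, 5 hrs, 37 C, in low-serum OPTI-MEM with 10 mM HEPES pH 7.3. Detection: 460/530 nm fluorescence.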
# [5] = molecular target: Glucocorticoid receptor (Homo sapiens) (UniProt P04150); test: GR-GFP Redistribution (AID 450;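 active = compounds whose dose series gives a full or clear partial fitted curve of increased nuclear translocation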; note: potency is the fitted concentration of half-maximal effect); conditions: U2OS GR-GFP nuclear translocation, laser cytometry, 2 h
# Glucocorticoid receptor (Homo sapiens), sequence (P04150 whole entry, looked up, the tested form may be a part): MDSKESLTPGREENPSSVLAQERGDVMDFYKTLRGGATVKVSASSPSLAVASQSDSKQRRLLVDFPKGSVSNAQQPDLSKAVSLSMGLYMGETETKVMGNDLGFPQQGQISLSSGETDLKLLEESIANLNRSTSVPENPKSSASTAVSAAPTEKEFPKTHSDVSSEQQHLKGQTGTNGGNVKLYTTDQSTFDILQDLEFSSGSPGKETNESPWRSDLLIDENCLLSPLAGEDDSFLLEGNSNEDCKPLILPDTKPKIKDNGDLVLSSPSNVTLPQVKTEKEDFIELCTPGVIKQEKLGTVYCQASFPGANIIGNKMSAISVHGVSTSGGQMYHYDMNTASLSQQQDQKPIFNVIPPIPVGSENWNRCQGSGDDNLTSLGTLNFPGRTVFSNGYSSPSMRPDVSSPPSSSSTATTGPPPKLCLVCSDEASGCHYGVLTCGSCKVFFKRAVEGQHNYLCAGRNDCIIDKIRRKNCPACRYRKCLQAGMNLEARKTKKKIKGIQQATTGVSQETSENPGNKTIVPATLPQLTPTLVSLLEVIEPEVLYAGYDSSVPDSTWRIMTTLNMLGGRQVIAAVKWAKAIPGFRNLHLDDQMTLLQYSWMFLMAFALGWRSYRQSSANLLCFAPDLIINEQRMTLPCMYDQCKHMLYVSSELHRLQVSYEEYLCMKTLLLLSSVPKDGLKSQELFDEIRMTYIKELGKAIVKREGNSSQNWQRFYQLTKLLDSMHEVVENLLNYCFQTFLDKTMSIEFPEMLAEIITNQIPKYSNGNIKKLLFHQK
# [6] = molecular target: Glucocorticoid receptor (Homo sapiens) (UniProt P04150); test: GR-EFC Redistribution (AID 451; calls by dose curve; note: potency is the fitted concentration of half-maximal effect); conditions: CHO-K1 GR-EFC translocation, beta-gal luminescence, 2 h
# Method in brief: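 CHO-K1 cells stably expressing nuclear-localized β-gal enzyme acceptor and GR fused C-terminally to the enzyme donor fragment; ligand-driven nuclear translocation restores β-gal by complementation. Compounds titrated up to 46 uM final, 2 h at 37 °C; luminescence read.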
# [7] = molecular target: Mitogen-activated protein kinase 10 (Mus musculus) (UniProt Q61831); test: JNK3 AlphaScreen Assay (AID 530; active = well fitted curve in either direction with a large enough effect, not every such curve was filed as active;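 note: kinase came from lysate of stimulated human HepG2 cells; signal reports phosphorylation of biotinylated GST-cJun 1-79 at Ser73 with 10 µM ATP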)
# Method in brief: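 JNK3 came from HepG2 lysates pre-activated with IL-1beta and TNF-alpha and phosphorylated biotinylated GST-cJun (1-79) at 10 uM ATP, pH 7.6, room temperature. Compounds were titrated. AlphaScreen signal used anti-phospho-cJun (Ser73) antibody.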
# [8] = molecular target: 3',5'-cyclic-AMP phosphodiesterase 4B (Homo sapiens) (UniProt Q07343); test: qHTS Assay for Inhibitors of PDE-IV (AID 607; active = well fitted activation curve with a large enough effect in the main read-out, with a control signal flat, not every such curve was filed as active)
# 3',5'-cyclic-AMP phosphodiesterase 4B (Homo sapiens), sequence (Q07343 whole entry, looked up): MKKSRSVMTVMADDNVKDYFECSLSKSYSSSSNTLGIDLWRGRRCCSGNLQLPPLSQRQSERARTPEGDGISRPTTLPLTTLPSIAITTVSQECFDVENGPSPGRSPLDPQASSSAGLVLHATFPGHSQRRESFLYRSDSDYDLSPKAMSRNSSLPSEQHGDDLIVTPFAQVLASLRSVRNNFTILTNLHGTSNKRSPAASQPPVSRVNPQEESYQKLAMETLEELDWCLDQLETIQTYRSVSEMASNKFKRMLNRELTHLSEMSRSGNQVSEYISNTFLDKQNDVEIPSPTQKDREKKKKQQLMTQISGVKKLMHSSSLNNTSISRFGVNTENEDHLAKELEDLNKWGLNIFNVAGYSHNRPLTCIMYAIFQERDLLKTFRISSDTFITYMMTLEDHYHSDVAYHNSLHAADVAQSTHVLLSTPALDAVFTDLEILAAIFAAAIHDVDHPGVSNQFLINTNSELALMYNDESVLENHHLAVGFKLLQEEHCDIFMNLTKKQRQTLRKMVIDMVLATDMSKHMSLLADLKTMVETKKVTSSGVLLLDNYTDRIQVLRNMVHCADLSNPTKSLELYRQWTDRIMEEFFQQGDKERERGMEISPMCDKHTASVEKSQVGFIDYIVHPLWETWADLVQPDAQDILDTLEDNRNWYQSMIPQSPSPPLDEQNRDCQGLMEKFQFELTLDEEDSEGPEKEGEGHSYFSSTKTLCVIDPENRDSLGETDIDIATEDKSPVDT
# Method in brief: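 Cell-based read-out of cAMP via a modified cyclic nucleotide-gated channel and membrane potential dye (535/590 nm) in HEK293 cells expressing PDE4 endogenously. Compounds tested up to 22.9 uM final; 100 uM RO 20-1724 reference.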
# [9] = molecular target: Guanine nucleotide-binding protein G(i) subunit alpha-1 (Homo sapiens) (UniProt P63096); test: qHTS Assay for Inhibitors of RGS12 GoLoco Motif Activity (Green Fluorophore) (AID 879);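 note: negative values mean loss of peptide binding seen as reduced polarization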
# Guanine nucleotide-binding protein G(i) subunit alpha-1 (Homo sapiens), sequence (P63096 whole entry, looked up): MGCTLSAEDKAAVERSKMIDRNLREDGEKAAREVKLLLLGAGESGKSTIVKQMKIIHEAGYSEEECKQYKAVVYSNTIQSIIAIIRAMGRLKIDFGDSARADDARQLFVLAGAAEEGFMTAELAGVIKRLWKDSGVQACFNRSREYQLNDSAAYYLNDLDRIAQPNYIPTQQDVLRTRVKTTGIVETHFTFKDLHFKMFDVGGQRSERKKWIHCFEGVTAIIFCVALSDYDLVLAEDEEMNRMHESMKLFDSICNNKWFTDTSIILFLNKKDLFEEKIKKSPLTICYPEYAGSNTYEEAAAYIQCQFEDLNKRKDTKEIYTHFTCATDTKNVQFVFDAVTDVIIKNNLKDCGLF
# Method in brief: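 Fluorescence polarization assay: 50 nM Gαi1 with 10 nM FITC-labeled RGS12 GoLoco peptide in 10 mM Tris pH 7.5, 150 mM NaCl, 0.1 mM GDP, 0.05% NP40, 10 min at room temperature with compound.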
# [10] = qHTS Assay for Identification of Small Molecule Agonists for Thrombopoietin (TPO) Signaling Pathway (AID 917)
# Method in brief: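 IL-3-dependent murine pro-B Ba/F3 cells, stably transfected with human TPO receptor and GpIIb-promoter luciferase, are incubated 24 hrs at 37 C with test compound and 26 pM TPO; luciferase signal is read after 10 min at room temperature.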
# [11] = molecular target: Muscarinic acetylcholine receptor M1 (Rattus norvegicus) (UniProt P08482); test: qHTS Assay for Antagonists of Acetylcholine Muscarinic M1 Receptor: Kinetic Measurement of Intracellular Calcium Response (AID 943);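 note: Fluo-4 calcium signal as peak divided by basal fluorescence over 4 min; nearly all actives have a fitted effect of over 75% in size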
# Muscarinic acetylcholine receptor M1 (Rattus norvegicus), sequence (P08482 whole entry, looked up): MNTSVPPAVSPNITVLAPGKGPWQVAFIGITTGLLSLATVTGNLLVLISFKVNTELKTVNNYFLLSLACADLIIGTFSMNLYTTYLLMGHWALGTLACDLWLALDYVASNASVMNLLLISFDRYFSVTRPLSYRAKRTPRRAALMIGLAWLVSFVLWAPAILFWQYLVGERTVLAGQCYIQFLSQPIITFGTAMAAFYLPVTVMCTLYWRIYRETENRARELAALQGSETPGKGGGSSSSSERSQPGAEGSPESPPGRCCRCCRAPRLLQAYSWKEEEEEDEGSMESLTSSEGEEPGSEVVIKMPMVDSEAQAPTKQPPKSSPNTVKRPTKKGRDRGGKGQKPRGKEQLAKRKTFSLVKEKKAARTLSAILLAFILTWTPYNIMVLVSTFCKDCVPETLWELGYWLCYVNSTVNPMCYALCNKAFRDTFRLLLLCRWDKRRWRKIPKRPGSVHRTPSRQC
# Method in brief: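 CHO cells stably expressing rat M1 were loaded with no-wash Fluo-4 dye for 1 h at 37C, pre-incubated 10 min with compound, then challenged with EC80 carbachol (100 nM final); kinetic calcium read 4 min, peak/basal ratio.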
# [12] = molecular target: Muscarinic acetylcholine receptor M1 (Rattus norvegicus) (UniProt P08482); test: qHTS Assay for Antagonists of Acetylcholine Muscarinic M1 Receptor: Measurement of IP-One Response (AID 944); note: nearly all actives have a fitted effect of over 75% in size
# Method in brief: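 CHO cells expressing rat M1 receptor, recovered overnight, were pre-incubated 10 min with compound, then stimulated 30 min with carbachol at EC80 (200 nM) in LiCl-containing buffer, pH 7.4. IP1 accumulation was read by HTRF (620/665 nm).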
# [13] = molecular target: Pyruvate kinase PKM (Homo sapiens) (UniProt P14618); test: qHTS Assay for Activators of Human Muscle Pyruvate Kinase (AID 954; active = well fitted curve in the direction sought with a large enough effect, not every such curve was filed as active)
# Pyruvate kinase PKM (Homo sapiens), sequence (P14618 whole entry, looked up): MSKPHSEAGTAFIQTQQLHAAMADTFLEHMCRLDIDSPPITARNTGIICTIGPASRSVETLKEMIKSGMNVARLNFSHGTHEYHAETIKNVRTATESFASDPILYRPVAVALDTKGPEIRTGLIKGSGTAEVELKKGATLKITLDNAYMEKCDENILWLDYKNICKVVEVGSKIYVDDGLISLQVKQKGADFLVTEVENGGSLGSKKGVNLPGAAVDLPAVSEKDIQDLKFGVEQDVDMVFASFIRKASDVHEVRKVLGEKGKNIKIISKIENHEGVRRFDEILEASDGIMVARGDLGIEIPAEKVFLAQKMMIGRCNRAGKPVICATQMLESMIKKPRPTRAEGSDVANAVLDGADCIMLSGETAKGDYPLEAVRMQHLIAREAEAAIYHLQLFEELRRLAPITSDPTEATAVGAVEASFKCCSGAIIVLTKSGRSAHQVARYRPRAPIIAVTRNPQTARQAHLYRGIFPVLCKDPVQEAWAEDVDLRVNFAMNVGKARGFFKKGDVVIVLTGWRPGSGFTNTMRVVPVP
# Method in brief: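 Human PKM2 activity is measured as ATP generation, detected by luciferase-coupled luminescence. The enzyme (0.1 nM) acts on 0.5 mM PEP and 0.1 mM ADP for 1 h at ambient temperature; data are normalized to uninhibited and full-inhibition wells.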
# [14] = molecular target: Alpha-galactosidase A (Homo sapiens) (UniProt P06280); test: Counterscreen for Glucocerebrosidase Inhibitors: qHTS Assay for Human alpha-Galactosidase at pH 4.5 (AID 992)
# Alpha-galactosidase A (Homo sapiens), sequence (P06280 whole entry, looked up): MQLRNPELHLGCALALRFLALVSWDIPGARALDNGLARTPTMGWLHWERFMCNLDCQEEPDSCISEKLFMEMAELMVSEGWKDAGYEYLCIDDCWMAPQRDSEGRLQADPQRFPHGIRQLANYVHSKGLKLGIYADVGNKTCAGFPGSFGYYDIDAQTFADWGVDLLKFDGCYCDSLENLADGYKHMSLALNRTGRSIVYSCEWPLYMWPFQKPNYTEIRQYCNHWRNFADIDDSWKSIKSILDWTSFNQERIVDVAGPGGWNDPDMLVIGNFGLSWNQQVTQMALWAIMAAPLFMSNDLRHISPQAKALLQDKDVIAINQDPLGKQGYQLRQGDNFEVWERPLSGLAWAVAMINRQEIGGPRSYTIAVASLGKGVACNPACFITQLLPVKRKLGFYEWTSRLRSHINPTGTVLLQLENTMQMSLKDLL
# Method in brief: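 Quantitative HTS: compounds tested from 0.7 nM up to 77 uM against 2 nM enzyme with 80 uM 4-MU alpha-D-galactopyranoside. The 20 min room-temperature reaction is stopped with 1M NaOH/1M glycine, pH 10.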
# [15] = molecular target: alpha-glucosidase (Oryza sativa, rice) (UniProt Q653V4); test: Counterscreen for Glucocerebrosidase Inhibitors: qHTS Assay for Rice alpha-Glucosidase at pH 5.0 (AID 997)
# Method in brief: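 Rice alpha-glucosidase (4 nM final) with 400 uM 4-methylumbelliferyl-alpha-D-glucopyranoside in citrate buffer pH 5.0, 20 min at room temperature, stopped at pH 10; fluorescence 365/440 nm, compounds 0.7 nM–77 uM, AC50 from Hill fits.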
# [16] = molecular target: Cytochrome P450 2C9 (Homo sapiens) (UniProt P11712); test: qHTS Assay for Inhibitors and Substrates of Cytochrome P450 2C9 (AID 883); note: nearly all actives have a fitted effect of over 60% in size; note: potency is the fitted concentration of half-maximal effect
# Cytochrome P450 2C9 (Homo sapiens), sequence (P11712 whole entry, looked up): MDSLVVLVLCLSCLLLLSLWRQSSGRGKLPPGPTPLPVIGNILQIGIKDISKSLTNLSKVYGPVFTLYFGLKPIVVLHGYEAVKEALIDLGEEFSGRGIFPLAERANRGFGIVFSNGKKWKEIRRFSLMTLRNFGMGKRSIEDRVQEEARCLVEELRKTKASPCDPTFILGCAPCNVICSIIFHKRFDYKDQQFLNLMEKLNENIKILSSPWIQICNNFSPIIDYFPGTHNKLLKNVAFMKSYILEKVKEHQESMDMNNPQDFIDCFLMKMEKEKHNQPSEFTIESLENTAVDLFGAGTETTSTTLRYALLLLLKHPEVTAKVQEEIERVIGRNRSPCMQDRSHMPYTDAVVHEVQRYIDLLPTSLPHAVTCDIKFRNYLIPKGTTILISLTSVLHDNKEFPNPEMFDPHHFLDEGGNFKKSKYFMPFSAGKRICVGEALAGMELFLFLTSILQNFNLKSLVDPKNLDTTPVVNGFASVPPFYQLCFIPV
# Method in brief: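 Human CYP2C9 (10nM) hydroxylated Luciferin-H (100uM, at its KM) to luciferin in 25mM KPO4. Compound was preincubated 10 min at 37C, then NADPH regeneration started a 60 min reaction at 37C. Luminescence was read after detection reagent, normalized to 57uM sulphaphenazole.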
# [17] = molecular target: Cytochrome P450 2D6 (Homo sapiens) (UniProt P10635); test: qHTS Assay for Inhibitors and Substrates of Cytochrome P450 2D6 (AID 891);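 note: luciferin methyl ether substrate demethylated by CYP2D6 with NADPH regeneration; nearly all actives have a fitted effect of over 60% in size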
# Cytochrome P450 2D6 (Homo sapiens), sequence (P10635 whole entry, looked up): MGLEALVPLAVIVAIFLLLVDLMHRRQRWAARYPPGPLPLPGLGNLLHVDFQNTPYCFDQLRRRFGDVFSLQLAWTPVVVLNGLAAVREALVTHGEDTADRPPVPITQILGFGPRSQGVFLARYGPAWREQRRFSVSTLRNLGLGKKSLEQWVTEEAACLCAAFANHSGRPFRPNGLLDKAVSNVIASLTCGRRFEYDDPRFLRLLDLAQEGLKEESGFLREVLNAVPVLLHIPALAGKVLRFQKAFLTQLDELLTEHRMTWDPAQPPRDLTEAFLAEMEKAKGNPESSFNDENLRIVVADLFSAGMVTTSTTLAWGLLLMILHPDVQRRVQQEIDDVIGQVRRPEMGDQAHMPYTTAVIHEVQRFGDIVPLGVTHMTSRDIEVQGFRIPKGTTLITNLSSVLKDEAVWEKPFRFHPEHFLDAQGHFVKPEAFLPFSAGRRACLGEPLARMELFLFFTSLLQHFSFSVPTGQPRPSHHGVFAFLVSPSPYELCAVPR
# Method in brief: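 Human CYP2D6 (5 nM) with 30 uM Luciferin-ME EGE (at Km) in 100 mM KPO4, compound preincubated 10 min, then NADPH regeneration system for 60 min at room temperature. Luciferin read by luminescence; normalized to 1.43 uM quinidine.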
# [18] = molecular target: Cytochrome P450 2C19 (Homo sapiens) (UniProt P33261); test: qHTS Assay for Inhibitors and Substrates of Cytochrome P450 2C19 (AID 899); note: nearly all actives have a fitted effect of over 60% in size
# Method in brief: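 Human CYP2C19 (5nM) with Luciferin-H EGE at 10uM (its KM) in 50mM KPO4 was preincubated with compound for 10 min at 37C. NADPH regeneration started a 60 min 37C reaction. Luciferin was read by luminescence, normalized to 57uM ketoconazole.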
# [19] = qHTS Assay for Identification of Small Molecule Antagonists for NFkB Signaling Pathway (AID 895; active = well fitted inhibition curve with a large enough effect in the signal ratio, with a control signal flat, not every such curve was filed as active; the % refers to the signal ratio)
# Method in brief: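 NFkB-bla ME-180 cervical carcinoma cells with beta-lactamase reporter under NFkB response element; compounds added, then TNF alpha at 10 pM final (EC50), 5 h at 37 C. LiveBLAzer substrate 2 h, room temperature; emission 460/530 nm at 405 nm excitation.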
SMILES,"activity change, negative = inhibition [1]",Potency [2],"activity change, negative = inhibition [3]","activity, negative = inhibition [4]",Potency [5] [µM],Potency [6] [µM],Potency [7],Potency [8],outcome [9],outcome [10],Potency [11],Potency [12],outcome [13],outcome [14],Potency [15],Potency [16],Potency [17],Potency [18],Potency [19]
N[C@H](CCCC(=O)O)C(=O)O,3.41% [at 38 µM],inactive,7.48% [at 38 µM],-3.61% [at 38 µM],> 46,> 46,inactive,inactive,inactive,inactive,inactive,inactive,inactive,inactive,inactive,–,–,–,–
NC[C@H](O)C1CCCCCCC1,3.98% [at 38 µM],inactive,4.63% [at 38 µM],14.7% [at 38 µM],> 46,> 46,inactive,inactive,inactive,inactive,inactive,inactive,inactive,inactive,inactive,–,–,–,–
CCNC(=O)[C@@H]1O[C@@H](n2cnc3c(NCc4ccccc4)ncnc32)[C@@H](O)[C@H]1O,-7.35% [at 38 µM],inactive,17% [at 38 µM],-20.4% [at 38 µM],> 46,> 46,inactive,inactive,–,–,–,–,–,–,–,inactive,inactive,inactive,–
NC(=O)C1=CN([C@@H]2O[C@@H](COP(=O)(O)OP(=O)(O)OC[C@@H]3O[C@H](n4cnc5c(N)ncnc54)[C@@H](OP(=O)(O)O)[C@@H]3O)[C@H](O)[C@@H]2O)C=CC1,7.61% [at 38 µM],inactive,0.746% [at 38 µM],-8.82% [at 38 µM],> 46,> 46,inactive,inactive,inactive,inactive,–,inactive,inactive,inactive,inactive,–,–,–,inactive
N#C/C(=C\Nc1ccccn1)C(=O)c1ccco1,2.96%,inactive,2.59%,3.37%,> 46,> 9.22,inactive,inactive,–,–,–,–,–,–,–,3.16 µM (active),–,–,–

# Source: PubChem BioAssay (NCATS)
